This note sets out measurements from PubChem BioAssay AID912 (National Center for Advancing Translational Sciences (NCATS), 2007).

“And” between values parts separate entries of the source, which are not always exact repeats. Equal values may be shown once. Out of some 70,000 compounds screened, about 470 (0.67%) were called active. Not shown: some 18% with an inconclusive outcome. Calls follow the shape of the full dose curve. The full list was thinned out, with actives kept by preference. More than one record can exist for a structure, and the calls need not agree.
% is scaled to controls: 0 for no effect and ±100 for the full control effect; potency is read from the fitted curve at half-maximal effect.

A short description of the assay: qHTS Assay for Anthrax Lethal Toxin Internalization. Also: nearly all actives have a fitted effect of over 50% in size. To be noted: Cells, FRET ratio (460/530); series mostly up to 40 µM; activity change, negative = inhibition: at the top concentration. (In qHTS, concentration-response curves come from the screen itself.)
Take `CO[C@H]1COC(=O)[C@@H](OCc2ccccc2)/C=C\[C@H](C)[C@@H](OC)COC(=O)[C@H](OCc2ccccc2)/C=C\[C@@H]1C`: the activity change, negative = inhibition was -4.42% [at 8 µM] (inactive).
The same measure, in the same setting: in the case of `C[N+](C)(CCCCCC[N+](C)(C)CCCN1C(=O)c2cccc3cccc(c23)C1=O)CCCN1C(=O)c2cccc3cccc(c23)C1=O` it was 12.5% (inactive); in that of `O=C1C[C@@H](O)[C@@H](O)[C@H]2[C@@H]3C(=O)N(Cc4ccc5c(c4)OCO5)C(=O)[C@@H]3CC[C@H]12`, 3.37% [at 8 µM] (inactive) and -9.87% [at 8 µM] (inactive).
Still for that read-out and setting: in the case of `Cc1c2c(nc3ccccc13)-c1cccc(=O)n1C2` it was “inactive”; in that of `Nc1ccccc1N`, -3.5% (inactive); in that of `Cc1sc2c(c1C)c(=O)n(-c1ccccc1)c1nncn21`, 6.99% (inactive).
Still for that read-out and setting: in the case of `CCCn1c(-c2ccc(F)cc2)nc2c(NCC3CCCN3CC)nc(C)nc21` (stereo not drawn) it was -14.1% (inactive).
`CC1=C(C(=O)OCc2ccccc2)C(c2ccc(C(F)(F)F)cc2)NC(=O)N1CCCCCC(=O)O` (stereo not drawn): the “activity change, negative = inhibition” value is 10.5% (inactive).
Same read-out and setting: the figure for `CCNCCCNCCCNCCCNCC` is -12.1% (inactive); for `COC(=O)c1ccc(C(NC(=O)OCc2ccccc2)/C(C)=C/[C@@H](C)C(=O)NCc2cc(C)on2)cc1` (stereo partly drawn) it is 0.057% (inactive); for `C=C(C)C1CC=C(C)C(O)C1` (stereo not drawn) it is -3.62% (inactive).
Still for that read-out and setting: the figure for `CCOC(=O)Cn1c(CN(Cc2ccccc2)Cc2ccccc2)nc2c1c(=O)[nH]c(=O)n2C` is 6.87% (inactive).
The same measure, in the same setting: the figure for `CN=C1SC(C(=O)O)CC(=O)N1C` (stereo not drawn) is 0.241% (inactive).
With `Cc1cccc(C(=O)O)c1`, the “activity change, negative = inhibition” value was 4.72% (inactive).
Same read-out and setting: the figure for `O=C(COc1ccc2oc3c(c2c1)CCCC3)Nc1ccccn1` is -10.7% (inactive).
Consider `CN1[C@@H]2CC[C@H]1CC(OC(=O)c1cc(Cl)cc(Cl)c1)C2` (stereo partly drawn), for which the Potency result is “inactive and 15.8 µM (active)”.
As for `N#Cc1cccc(-c2nc3cnc(N4CCNCC4)nc3n(C3CC3)c2=O)c1`, the “activity change, negative = inhibition” value is -3.15% (inactive).
As for `COC(=O)[C@@H]1CC[C@H](C)[C@@H](c2ccc(C)cc2)N1C(=O)c1ccc(/C=N\O[C@@H](C)c2cn([C@H](CO)Cc3ccccc3)nn2)cc1`, the activity change, negative = inhibition was 5.23% [at 8 µM] (inactive).
Same read-out and setting: the figure for `O=C1[C@H]2[C@H]3[C@H](O)[C@H](O)C/C(=N/OCc4ccccc4)[C@H]3CC[C@@H]2C(=O)N1Cc1ccccc1` is 0.866% [at 1.6 µM] (inactive); for `CC1(C)OC(C(O)(c2ccccc2)c2ccccc2)C(C(O)(c2ccccc2)c2ccccc2)O1` (stereo not drawn) it is -5.79% [at 8 µM] (inactive); for `CCOc1ccc(/C(O)=C2/C(=O)C(=O)N(Cc3cccnc3)C2c2ccc(N(C)C)cc2)c(C)c1` (stereo not drawn) it is 2.08% (inactive).
As for `NCC[Se][Se]CCN`, the Potency was 0.0794 µM (active).
Regarding `C/C=C1\C(=O)C[C@@H]2[C@@H]3CCC4=CC(=O)CC[C@@]4(C)[C@H]3CC[C@@]12C`, the “activity change, negative = inhibition” value was -8.2% (inactive).
Still for that read-out and setting: the figure for `CC(C)C[C@H](NC(=O)NCCc1ccc(Cl)cc1)C(=O)O` is 2.75% (inactive); for `COc1ccc(COC(=O)N/N=C2/C[C@@H](O)[C@@H](O)[C@@H]3[C@@H]4C(=O)N([C@@H](C)c5ccccc5)C(=O)[C@H]4CC[C@@H]23)cc1` it is -0.559% [at 8 µM] (inactive); for `O=C(Cl)c1ccccc1[N+](=O)[O-]` it is -11.9% (inactive).
Same read-out and setting: the figure for `Cc1ccccc1S(=O)(=O)Cc1ccc(C(=O)NCCN2CCCCC2C)o1` (stereo not drawn) is -12.4% (inactive); for `CCS(=O)(=O)N(C)[C@@H]1c2cc(C#N)ccc2OC(C)(C)[C@H]1O` it is “inactive”; for `C1CCC2OC2C1` (stereo not drawn) it is -1.8% (inactive).
Same read-out and setting: in the case of `CCCC(Cl)CCCC(Cl)CCC(Cl)CCC(Cl)CCC(Cl)CCCC(Cl)CCC` (stereo not drawn) it was -11.1% (inactive); in that of `c1ccc(Oc2ccccc2)cc1`, 12% (inactive).
Turning to `CC(C)CSC[C@@H]1O[C@H](n2cnc3c(N)nccc32)[C@H](O)[C@@H]1O`, the activity change, negative = inhibition is -14.1% [at 8 µM] (inactive).
`CN(C)CCSS(=O)(=O)O`: the activity change, negative = inhibition was -2.2% [at 8 µM] (inactive).
Same read-out and setting: the figure for `O=C(Cl)c1ccc([N+](=O)[O-])cc1` is -9.99% (inactive).
The same measure, in the same setting: the figure for `Cc1c(C)c2c(c(C)c1O)CC[C@@](C)(CN1CCN(c3cc(N4CCCC4)nc(N4CCCC4)n3)CC1)O2` is -10.2% (inactive).
As for `O=C(Nc1ccncc1)c1cc2ccccc2o1`, the “activity change, negative = inhibition” value was -5.1% (inactive).
For the compound `c1ccc(CN2CC[C@@]3(CCCNC3)C2)cc1`, the Potency is 10 µM (active).
As for `Cc1cccc(C(=O)O)c1[N+](=O)[O-]`, the “activity change, negative = inhibition” value is 4.62% (inactive).
On the same count and under the same terms, the figure for `COC(=O)C1(C)C=CC2(CCCCC2)N1C(C)=O` (stereo not drawn) is 5.36% (inactive); for `Cc1cc(C)c2nc3c(c([C@H](O)[C@@H]4CCCCN4)c2c1)CC/C3=C/c1ccc(Cl)cc1` it is -12.7% [at 8 µM] (inactive); for `COC(=O)C1(C)C=CCN1C(=O)c1ccccc1` (stereo not drawn) it is 1.85% (inactive).
Same read-out and setting: the figure for `CC(=O)OCC1OC(C#Cc2ccccc2Cl)C=CC1OC(C)=O` (stereo not drawn) is -7.54% [at 8 µM] (inactive); for `CC(C)=CCC/C(C)=C/CO/N=C1/C[C@@H](O)[C@@H](O)[C@@H]2[C@@H]3C(=O)N(C(C)(C)C)C(=O)[C@H]3CC[C@H]12` it is 4.39% [at 1.6 µM] (inactive).
Turning to `CCOC(=O)c1[nH]c2ccc(OC)cc2c1NC(=O)N1CCOCC1`, the “activity change, negative = inhibition” value was -8.81% (inactive).
The same measure, in the same setting: in the case of `CC(C)CO/N=C1/C[C@@H](O)[C@@H](O)[C@@H]2[C@@H]3C(=O)N(C[C@@H]4CCCO4)C(=O)[C@H]3CC[C@@H]12` it was 0.14% [at 8 µM] (inactive).
On the same count and under the same terms, the figure for `COc1ccc(N)c(C)c1` is 1.73% (inactive).
With `Cc1nc2ccccc2c2oc(C(=O)NCCCN3CCC(C)CC3)cc12`, the Potency was 5.01 µM (active).
Take `O=C(c1ccncc1)N1CCC2(CCN(Cc3cc(C(F)(F)F)cc(C(F)(F)F)c3)CC2)CC1`: the “activity change, negative = inhibition” value is 10.9% (inactive).
